Mac1 fbg enh – enhancers of CD11b/CD18 adhesion to fibrinogen, primary screen, K562 cells, luminescence. ATPlite luminescence. activation, % at 10 µM. 93,000 tested, 0.07% active. AID 1499, 2009;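 active = 10 µM primary screen giving 50% or more activity, confirmed by 40% or more on retest at that dose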
Target sequence (P05107 whole entry, looked up, other chains not shown): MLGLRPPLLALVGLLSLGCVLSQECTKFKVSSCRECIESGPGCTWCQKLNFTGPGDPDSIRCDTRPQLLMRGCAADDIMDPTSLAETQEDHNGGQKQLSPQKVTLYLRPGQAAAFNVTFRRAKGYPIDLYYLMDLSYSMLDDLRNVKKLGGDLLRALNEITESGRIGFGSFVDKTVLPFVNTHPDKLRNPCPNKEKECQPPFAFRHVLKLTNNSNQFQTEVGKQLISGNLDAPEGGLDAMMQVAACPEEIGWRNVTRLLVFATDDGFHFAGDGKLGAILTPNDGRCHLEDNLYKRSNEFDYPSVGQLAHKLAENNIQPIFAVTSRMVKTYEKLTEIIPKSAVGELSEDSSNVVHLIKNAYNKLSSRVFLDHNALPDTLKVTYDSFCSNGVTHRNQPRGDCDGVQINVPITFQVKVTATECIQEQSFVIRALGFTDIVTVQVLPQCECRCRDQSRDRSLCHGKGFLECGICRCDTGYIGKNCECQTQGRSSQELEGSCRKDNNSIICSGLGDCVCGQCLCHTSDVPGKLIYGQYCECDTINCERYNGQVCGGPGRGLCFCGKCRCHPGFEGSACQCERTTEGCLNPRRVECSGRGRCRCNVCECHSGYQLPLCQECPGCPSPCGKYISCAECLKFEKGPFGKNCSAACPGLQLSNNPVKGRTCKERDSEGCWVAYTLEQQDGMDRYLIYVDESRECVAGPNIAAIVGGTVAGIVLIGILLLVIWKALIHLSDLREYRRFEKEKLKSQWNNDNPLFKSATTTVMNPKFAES
MRP resist rev – reversal of MRP1-mediated doxorubicin resistance, primary screen, H69AR cells, doxorubicin co-treatment | differential viability (reversal), % at 10 µM | H69AR cells + 2 uM doxorubicin, CellTiter-Glo, 72 h | 85,000 tested, 0.04% active;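 active = viability drop by adding the cancer drug above about 55%, with treated viability meeting a 40% cutoff, limit read from the data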;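 note: viability without doxorubicin minus viability with 2 µM doxorubicin for each compound; larger differential means the compound sensitizes cells more to doxorubicin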
CD11b adhes inh – inhibitors of CD11b/CD18 adhesion to fibrinogen, primary screen, K562 cells, luminescence. Integrin beta-2 (Homo sapiens) + Integrin alpha-M (Homo sapiens), P05107+P11215. ATPlite luminescence; Mn2+ added to activate the integrin. inhibition, % at 10 µM. 93,000 tested, 0.54% active. AID 1497, 2009;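 active = primary inhibition of 50% or more at 10 µM, then 40% or more on retest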
MRP-1 activ – H69AR viability gain despite doxorubicin, primary screen, MRP-1 activator project, H69AR cells, CellTiter-Glo. 140,000 tested, 0.61% active. viability increase, % at 10 µM. AID 799, 2007. viability rescue;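 active = viability gain under doxorubicin at or above a set limit, the compound median plus 3 SD, cut at about 4.7% in these data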;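 note: MRP-1 overexpressing cells given doxorubicin 25 µM after compound pretreatment; 18-22 h compound pretreatment then 72 h with doxorubicin before readout; 0% = doxorubicin-only wells and 100% = vehicle-treated cells without doxorubicin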
Pyk2 oligo antag – antagonists of Pyk2 self-association, primary screen, Q293 cells, FERM NanoBiT luminescence, HTS | 99,000 tested, 0.83% active | hits give low values | AID 1347419, 2020 | z-score (the deposit names both 25 µM and 10 µM);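 active = Z-score of -3 or lower, scaled per plate to the spread of control and sample wells; inactive = z-score above -3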;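 note: negative z-score means lost luminescence so less FERM oligomerization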
Cav32 inh – Cav3.2 calcium influx blockers – cell-based, Fluo-4 calcium fluorescence, FDSS, MLSMR library, primary screen | 100,000 tested, 4% active | Cav3.2-expressing cells; hits give low values | B-score at 10 µM;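 active = single-dose well whose peak fluorescence ratio is a statistical outlier from its plate by either plate-standardised score or position-corrected B-score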
* = called active by the depositor. Hits are enriched below; roughly 4.1% of the tested compounds scored in any of these assays.

Results for COc1cccc(NC(=O)N2CCN(c3cccc(C)c3C)CC2)c1 ?
Mac1 fbg enh: 4.9; CD11b adhes inh: 7.3; MRP-1 activ: -1.1; Pyk2 oligo antag: -0.62; Cav32 inh: -7*

What do the screens show for `COc1ccc(-c2oc(NC(=O)CSc3nncn3C)c(C#N)c2-c2ccc(OC)cc2)cc1`?
Mac1 fbg enh: -0.2; CD11b adhes inh: 4.9; MRP-1 activ: -6.0; Pyk2 oligo antag: -3.78*; Cav32 inh: 0.462

Results for CCN(CC)S(=O)(=O)c1cccc(NC(=O)COC(=O)c2cc(C)oc2C)c1 ?
Mac1 fbg enh: -1.3; CD11b adhes inh: 20.6; MRP-1 activ: 0.5; Pyk2 oligo antag: 0.24; Cav32 inh: -5.99*

What do the screens show for `Cc1nc(=O)c(-c2ccccc2)c(C)n1-c1cccc(C(=O)O)c1`?
Mac1 fbg enh: -3.0; MRP resist rev: -3.6; CD11b adhes inh: 0.1; MRP-1 activ: 6.0*; Pyk2 oligo antag: 0.74; Cav32 inh: -0.352

Results for COc1ccc(NS(=O)(=O)c2ccc(N3CCCC3)c(NC(=S)Nc3ccc(SC(F)F)cc3)c2)cc1 ?
MRP-1 activ: -4.4

What do the screens show for `CCCCC(=O)N/N=C/c1sccc1C`?
MRP-1 activ: -1.2

What do the screens show for `Cc1ccc(-c2[nH]nc3c2C(c2ccccc2OC(=O)N2CCOCC2)C(C#N)=C(N)O3)cc1` (stereo unspecified)?
MRP resist rev: 6.1; MRP-1 activ: -3.4

What do the screens show for `CC(C)CC(/C(O)=C(\C#N)c1nc2ccccc2[nH]1)N1C(=O)c2ccccc2C1=O` (stereo unspecified)?
Mac1 fbg enh: -7.0; MRP resist rev: -0.2; CD11b adhes inh: 18.3; MRP-1 activ: -2.0; Pyk2 oligo antag: -2.61; Cav32 inh: -6.58*

How did CCC(C)(C)n1nnnc1C(c1cccnc1)N1CCN(c2cccc(C(F)(F)F)c2)CC1 (stereo unspecified) do in these assays?
MRP resist rev: -7.3; MRP-1 activ: -3.0; Pyk2 oligo antag: -2.5; Cav32 inh: -5.1*

How did CC1=CCn2c(=O)c3ccccc3c(=O)n2C1 do in these assays?
MRP-1 activ: 0.9

How did CCCCNC(=O)Oc1cccc(N2CCCC2=O)c1 do in these assays?
Mac1 fbg enh: -3.1; MRP resist rev: 0.4; CD11b adhes inh: -12.3; MRP-1 activ: -4.3; Pyk2 oligo antag: 0.11; Cav32 inh: 0.379

How did COc1ccc(-n2c(Cc3cccn3C)nnc2SCC(=O)Nc2ccccc2C)cc1 do in these assays?
Mac1 fbg enh: 10.7; MRP resist rev: -14.2; CD11b adhes inh: -16.8; MRP-1 activ: -2.3; Cav32 inh: -6.4*

How did CCOC(=O)c1cnc2c(c(C)nn2C)c1Oc1ccc(Cl)cc1 do in these assays?
Mac1 fbg enh: 9.0; CD11b adhes inh: -57.2; MRP-1 activ: -1.9; Pyk2 oligo antag: -0.39; Cav32 inh: -6.71*

What do the screens show for `CC(C)(C)c1ccc(NC(=S)NCc2cccs2)cc1`?
Mac1 fbg enh: -2.0; CD11b adhes inh: 14.3; MRP-1 activ: -4.2; Pyk2 oligo antag: -0.94; Cav32 inh: -1.46

How did CC1CCc2c(sc3nc(CN4CCOCC4)nc(NS(=O)(=O)c4cccc([N+](=O)[O-])c4)c23)C1 (stereo unspecified) do in these assays?
Mac1 fbg enh: -6.4; CD11b adhes inh: 67.3*; MRP-1 activ: -2.6; Pyk2 oligo antag: 5.38

How did Cc1[nH][nH]c(=O)c1C(c1c(C)[nH][nH]c1=O)c1cn(Cc2cccc3ccccc23)c2ccccc12 do in these assays?
MRP-1 activ: -4.9; Pyk2 oligo antag: -0.78; Cav32 inh: -5.09*

How did CC1CCN(C(=O)Cn2c(=O)n(Cc3ccc4c(c3)OCO4)c(=O)c3ccccc32)CC1 do in these assays?
Mac1 fbg enh: -1.0; MRP resist rev: 7.8; CD11b adhes inh: -11.7; MRP-1 activ: -0.2; Pyk2 oligo antag: 0.38; Cav32 inh: -2.38

What do the screens show for `C=CCN1C(=O)C(C)(C)N(C(C)=O)c2ccccc21`?
MRP-1 activ: 0.3

How did O=C(CN1C(=O)CCC1=O)Nc1nc2c(F)cc(F)cc2s1 do in these assays?
MRP resist rev: -5.0; Cav32 inh: 0.0524

How did O=C(O)C1C(c2ccccc2)C(C(=O)Oc2ccc(O)cc2)C1c1ccccc1 (stereo unspecified) do in these assays?
Mac1 fbg enh: 3.6; MRP resist rev: 5.8; CD11b adhes inh: -7.5; MRP-1 activ: -0.4; Pyk2 oligo antag: -0.11; Cav32 inh: 0.301

Results for CC1=C(C(=O)Nc2ccccc2F)C(c2ccsc2)C2=C(CC(c3ccccc3)CC2=O)N1 (stereo unspecified) ?
Mac1 fbg enh: 0.5; CD11b adhes inh: 6.2; MRP-1 activ: -3.2; Pyk2 oligo antag: -1.07; Cav32 inh: -6.53*

Results for CCC(C)c1ccc(NC(=S)NCc2cccs2)cc1 (stereo unspecified) ?
Mac1 fbg enh: -4.8; MRP resist rev: 2.5; CD11b adhes inh: 10.1; MRP-1 activ: -4.7; Pyk2 oligo antag: -0.43; Cav32 inh: -3.2*

How did CCCCn1c(-c2ccccc2)cnc1SCC(=O)NCCc1ccc(OC)c(OC)c1 do in these assays?
Mac1 fbg enh: -3.8; CD11b adhes inh: -6.1; MRP-1 activ: -1.5; Pyk2 oligo antag: -0.18; Cav32 inh: -4.47*

How did CC1(C)CC2(CC(c3cccs3)c3cc(Cl)c(O)cc3O2)NC(=S)N1 (stereo unspecified) do in these assays?
MRP-1 activ: -4.0; Pyk2 oligo antag: -1.76

Results for Cc1nc(NC(=S)NC(=O)c2cccs2)sc1C(=O)N(C)C ?
Mac1 fbg enh: 1.2; CD11b adhes inh: -5.6; MRP-1 activ: 7.2*; Pyk2 oligo antag: -0.2; Cav32 inh: 0.241

Results for O=C(CCC1CCCC1)c1c(O)c2ccccc2oc1=O ?
Mac1 fbg enh: -9.1; MRP resist rev: -2.8; CD11b adhes inh: 87.7*; MRP-1 activ: -3.7; Cav32 inh: -7.97*

Results for C=CCn1c(C)cc(C(=O)CN2C(=O)NC3(CCCc4ccccc43)C2=O)c1C (stereo unspecified) ?
Mac1 fbg enh: 5.5; MRP resist rev: 12.3; CD11b adhes inh: 10.4; MRP-1 activ: -0.7; Pyk2 oligo antag: -0.03; Cav32 inh: -0.824

Results for N#Cc1c(Sc2ncc(C(F)(F)F)cc2Cl)nsc1C/C=N\OCc1c(F)cccc1Cl ?
Mac1 fbg enh: -2.1; MRP resist rev: -9.0; CD11b adhes inh: -0.3; MRP-1 activ: -0.7; Pyk2 oligo antag: -0.27; Cav32 inh: -0.478

Results for N#Cc1c2n(c3c(=O)n(Cc4ccc(Cl)cc4)cnc13)CCCC2 ?
Mac1 fbg enh: 1.2; MRP resist rev: -11.7; CD11b adhes inh: -0.9; MRP-1 activ: 1.0; Pyk2 oligo antag: -3.51*; Cav32 inh: 0.964

Screening data as filed in PubChem.
